# In PubChem BioAssay (NCATS):
# Results filed as inconclusive are left out. Calls of active or inactive are those of the source. The call rests on the fitted dose curve; in most records, active means well fitted cell-killing curve with a large enough effect; inconclusive means small, poorly fitted or top-dose-only effect, or effect the other way; inactive means no such curve, though single readings can be large or run the other way.
# Assay: Quantitative High-Throughput drug screen in 47 multiple myeloma cell lines against the NCATS MIPE library collection: KMS26_JCRB cell viability assay (AID 1918975); further: nearly all actives have a fitted effect of over 45% in size
# Details: KMS26 myeloma cells viability, CellTiter-Glo ATP, 48 h; series mostly up to 45.8 µM
# Method in brief: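 Myeloma cells (500 per well) were exposed to MIPE 4.0 compounds by pin transfer and incubated 48 hours at 37C, 5% CO2. Viability was read as ATP by CellTiter-Glo luminescence, normalised to DMSO (100%) and media-only (0%) wells.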
# Potency means the concentration at half of the fitted maximal effect.
row,Compound,Potency
1,CC(C)(C)c1cnc(CSc2cnc(NC(=O)C3CCNCC3)s2)o1,148 nM (active)
2,CCS(=O)(=O)c1cccc(-c2cc(C(=O)NC3CCN(C)CC3)c(C)c3[nH]c4ncc(C)cc4c23)c1,2960 nM (active)
3,CNC(=O)c1ccccc1Nc1nc(Nc2ccc(N3CCOCC3)cc2OC)ncc1Cl,418 nM (active)
4,OCCCNc1cc(-c2ccnc(Nc3cccc(Cl)c3)n2)ccn1,132 nM (active)
5,CC(C)c1ccccc1Cc1cc(C(=O)Nc2ccc(S(=O)(=O)c3ccccc3C(C)(C)C)cc2)c(O)c(O)c1O,9350 nM (active)
6,Cn1cc(-c2[nH]c3cc(NC(=O)[C@H](N)C4CCCCC4)cc4c3c2C=NNC4=O)cn1,8330 nM (active)
7,N#CCNC(=O)c1ccc(-c2ccnc(Nc3ccc(N4CCOCC4)cc3)n2)cc1,18700 nM (active)
8,CN1CC[C@@H](c2c(O)cc(O)c3c(=O)cc(-c4ccccc4Cl)oc23)[C@@H](O)C1,105 nM (active)
9,NC(=O)Nc1cc(-c2cccc(F)c2)sc1C(=O)N[C@H]1CCCNC1,11800 nM (active)
10,CN(C)Cc1c(C(=O)NCCOc2ccc(C(=O)NO)cc2)oc2ccccc12,1050 nM (active)
11,Cc1[nH]nc2ccc(-c3cncc(OC[C@@H](N)Cc4ccccc4)c3)cc12,2640 nM (active)
12,COC(=O)[C@]12CCC(C)(C)C[C@@H]1[C@@H]1C(=O)C=C3[C@@]4(C)C=C(C#N)C(=O)C(C)(C)[C@@H]4CC[C@@]3(C)[C@]1(C)CC2,209 nM (active)
13,CC(C)C[C@H](NC(=O)CNC(=O)c1cc(Cl)ccc1Cl)B(O)O,118 nM (active)
